Assay results: PubChem BioAssay (Tox21)
Inconclusive results are not listed. Active and inactive are the calls of the source. Unless noted, calls follow the shape of the dose curve; as a rule, active = well fitted curve in the direction sought with a large enough effect in the repeat runs; inconclusive = weak or mixed curves; inactive = no such curve, though single readings can be large; an effect the other way counts as inactive or inconclusive.

Legend:
[1] = qHTS assay to test for compound auto fluorescence at 535 nm (green) in HEK293 cells (AID 720680)
[2] = qHTS assay to test for compound auto fluorescence at 460 nm (blue) in HEK293 cell free culture (AID 720681)
Method in brief: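 Blue fluorescence (Ex 405/Em 460 nm, triamterene-equivalent) was read immediately after pin transfer of compound or DMSO into medium (DMEM, 10% FBS) without cells.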

[3] = qHTS assay to test for compound auto fluorescence at 590 nm (red) in HEK293 cell free culture (AID 720683)
Method in brief: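 Red-channel autofluorescence of compounds in culture medium (DMEM, 10% FBS), no cells, measured at 540/590 nm. Rose Bengal sodium is the reference fluorophore for equivalence.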

[4] = qHTS assay to test for compound auto fluorescence at 590 nm (red) in HepG2 cell free culture (AID 720684)
Method in brief: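 Plate contents were MEM with 10% FBS plus test compound or DMSO, no cells. Fluorescence was recorded with 540 nm excitation and 590 nm emission.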

[5] = qHTS assay to test for compound auto fluorescence at 460 nm (blue) in HepG2 cell free culture (AID 720685)
Method in brief: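 Compound (23 nL) or DMSO pinned into cell-free MEM with 10% FBS; blue fluorescence read at 405/460 nm excitation/emission, expressed as auto-fluorescence equivalency to triamterene.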

[6] = qHTS assay to test for compound auto fluorescence at 535 nm (green) in HepG2 cell free culture (AID 720686)
[7] = qHTS assay to test for compound auto fluorescence at 460 nm (blue) in HepG2 cells (AID 720687)
Method in brief: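 Blue-channel autofluorescence (Ex/Em 405/460 nm, triamterene-equivalent) was measured after 1 hr compound exposure at 37 C, 5% CO2. Cells were HepG2, plated overnight at 37 C in MEM plus 10% FBS.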

[8] = target: Glucocorticoid receptor (Homo sapiens) (UniProt P04150); assay: qHTS assay to identify small molecule agonists of the glucocorticoid receptor (GR) signaling pathway (AID 720691; active = well fitted activation curve with a large enough effect in the signal ratio in the repeat runs, not every such curve was filed as active; the % refers to the signal ratio)
Sequence of Glucocorticoid receptor (Homo sapiens) (P04150 whole entry, looked up): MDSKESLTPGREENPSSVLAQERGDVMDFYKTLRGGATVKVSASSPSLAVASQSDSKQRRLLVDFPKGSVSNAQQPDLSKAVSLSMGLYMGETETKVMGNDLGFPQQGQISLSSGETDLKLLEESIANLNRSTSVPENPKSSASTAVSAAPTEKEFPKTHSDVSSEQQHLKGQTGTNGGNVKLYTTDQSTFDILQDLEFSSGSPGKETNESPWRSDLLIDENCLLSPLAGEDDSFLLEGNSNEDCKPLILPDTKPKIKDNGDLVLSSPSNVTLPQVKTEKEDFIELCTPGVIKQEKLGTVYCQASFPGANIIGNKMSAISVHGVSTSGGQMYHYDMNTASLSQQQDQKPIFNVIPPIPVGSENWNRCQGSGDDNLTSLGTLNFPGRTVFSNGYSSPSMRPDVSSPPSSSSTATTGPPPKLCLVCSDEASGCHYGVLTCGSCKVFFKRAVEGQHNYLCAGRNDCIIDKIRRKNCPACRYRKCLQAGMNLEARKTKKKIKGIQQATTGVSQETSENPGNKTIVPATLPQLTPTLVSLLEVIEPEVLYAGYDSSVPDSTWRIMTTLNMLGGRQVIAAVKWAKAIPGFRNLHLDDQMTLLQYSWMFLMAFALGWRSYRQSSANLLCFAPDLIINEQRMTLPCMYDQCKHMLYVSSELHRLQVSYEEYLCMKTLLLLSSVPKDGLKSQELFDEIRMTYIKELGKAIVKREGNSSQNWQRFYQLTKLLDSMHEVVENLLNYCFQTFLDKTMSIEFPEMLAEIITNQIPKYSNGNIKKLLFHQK
Method in brief: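 qHTS in GR-bla HeLa cells: 4 h settling at 37 C/5% CO2, 18 h compound incubation at 37 C, 2 h LiveBLAzer B/G FRET substrate at room temperature, fluorescence intensity measured.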

[9] = target: Glucocorticoid receptor (Homo sapiens) (UniProt P04150); assay: qHTS assay to identify small molecule antagonists of the glucocorticoid receptor (GR) signaling pathway (AID 720692; active = well fitted inhibition curve with a large enough effect in the signal ratio in the repeat runs, not every such curve was filed as active; the % refers to the signal ratio)
Method in brief: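 Inhibition of glucocorticoid signalling is measured in HeLa cells with a GRE-controlled beta-lactamase reporter; cells are co-treated with compound and 5 nM dexamethasone (final) for 18 h before FRET substrate readout.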

[10] = qHTS assay to identify small molecule antagonists of the glucocorticoid receptor (GR) signaling pathway - cell viability counter screen (AID 720693); also: nearly all actives have a fitted effect of over 55% in size
[11] = qHTS assay for identifying genotoxic compounds that show differential cytotoxicity against isogenic chicken DT40 cell lines with known DNA damage response pathways - wild type cell line (AID 743012); also: nearly all actives have a fitted effect of over 60% in size
Method in brief: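 First, wild type DT40 cells were plated at 300 per well and equilibrated about 0.5 h at 37 C/5% CO2. Next, compounds in DMSO were added and exposure lasted 40 h. Finally, CellTiter-Glo was added for 30 min at room temperature and luminescence recorded.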

[12] = qHTS assay for identifying genotoxic compounds that show differential cytotoxicity against isogenic chicken DT40 cell lines with known DNA damage response pathways - Rev3 mutant cell line (AID 743014); also: nearly all actives have a fitted effect of over 55% in size
[13] = qHTS assay for identifying genotoxic compounds that show differential cytotoxicity against isogenic chicken DT40 cell lines with known DNA damage response pathways - Rad54/Ku70 mutant cell line (AID 743015); also: nearly all actives have a fitted effect of over 60% in size
[14] = qHTS assay to identify small molecule antagonists of the androgen receptor (AR) signaling pathway - cell viability counter screen (AID 743033; also: nearly all actives have a fitted effect of over 45% in size)
[15] = qHTS assay to identify small molecule antagonists of the androgen receptor (AR) signaling pathway using the MDA cell line - cell viability counter screen (AID 743041; also: nearly all actives have a fitted effect of over 45% in size)
Method in brief: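 R1881-driven MDA-kb2 AR-luc cells, 3,000/well, were dosed with library compounds for 16 h; cell health came from CellTiter-Fluor fluorescence in the reporter wells.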

[16] = qHTS assay to test for compound auto fluorescence at 535 nm (green) in HEK293 cell free culture (AID 720682)
Method in brief: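 No cells present: wells hold DMEM supplemented with 10% FBS, into which compound or vehicle is pinned. Green emission is then recorded (485 nm excitation, 535 nm emission) and scaled to fluorescein.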

[17] = target: Androgen receptor (Homo sapiens) (UniProt P10275); assay: qHTS assay to identify small molecule antagonists of the androgen receptor (AR) signaling pathway (AID 743035; active = well fitted inhibition curve with a large enough effect in the signal ratio in the repeat runs, not every such curve was filed as active; the % refers to the signal ratio)
Sequence of Androgen receptor (Homo sapiens) (P10275 whole entry, looked up): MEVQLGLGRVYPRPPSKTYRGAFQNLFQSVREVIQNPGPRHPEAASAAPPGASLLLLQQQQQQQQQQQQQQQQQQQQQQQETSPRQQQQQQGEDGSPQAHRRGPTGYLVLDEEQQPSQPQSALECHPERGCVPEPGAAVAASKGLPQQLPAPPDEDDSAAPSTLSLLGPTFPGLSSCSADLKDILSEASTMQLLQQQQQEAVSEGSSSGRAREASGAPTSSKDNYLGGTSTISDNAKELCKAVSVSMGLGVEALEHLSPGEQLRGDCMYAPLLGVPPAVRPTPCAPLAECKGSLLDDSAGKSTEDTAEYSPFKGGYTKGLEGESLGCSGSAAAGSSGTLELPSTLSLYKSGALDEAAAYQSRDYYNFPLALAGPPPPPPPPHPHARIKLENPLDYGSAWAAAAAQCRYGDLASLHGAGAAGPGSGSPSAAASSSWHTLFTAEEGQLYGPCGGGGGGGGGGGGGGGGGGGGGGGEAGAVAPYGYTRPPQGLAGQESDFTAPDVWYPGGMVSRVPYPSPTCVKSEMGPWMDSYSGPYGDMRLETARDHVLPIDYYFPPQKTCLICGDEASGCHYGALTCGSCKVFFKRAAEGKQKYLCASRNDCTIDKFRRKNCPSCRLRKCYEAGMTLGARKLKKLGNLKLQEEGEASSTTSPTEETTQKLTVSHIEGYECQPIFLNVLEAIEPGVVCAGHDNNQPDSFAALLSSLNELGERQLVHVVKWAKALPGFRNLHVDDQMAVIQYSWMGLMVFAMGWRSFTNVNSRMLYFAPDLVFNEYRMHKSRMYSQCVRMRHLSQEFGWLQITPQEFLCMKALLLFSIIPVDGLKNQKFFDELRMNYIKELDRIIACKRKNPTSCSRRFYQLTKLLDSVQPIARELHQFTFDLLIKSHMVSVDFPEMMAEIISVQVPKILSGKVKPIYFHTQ
Method in brief: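 Beta-lactamase FRET read (2 h RT incubation with LiveBLAzer B/G) following 16 h of compound plus R1881 treatment of AR-UAS-bla HEK293 cells, which had been pre-incubated 4 h at 37C.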

[18] = target: Androgen receptor (Homo sapiens) (UniProt P10275); assay: qHTS assay to identify small molecule agonists of the androgen receptor (AR) signaling pathway (AID 743036; active = well fitted activation curve with a large enough effect in the signal ratio in the repeat runs, with a control signal flat, not every such curve was filed as active; the % refers to the signal ratio)
Method in brief: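 Quantitative HTS of the Tox21 10K library in HEK293 cells bearing a stably integrated UAS-controlled beta-lactamase reporter. Compound exposure lasted 16 h at 37C. Reporter activity was detected by FRET substrate fluorescence after 2 h at room temperature.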

[19] = target: Androgen receptor (Homo sapiens) (UniProt P10275); assay: qHTS assay to identify small molecule agonists of the androgen receptor (AR) signaling pathway using the MDA cell line (AID 743040; also: nearly all actives have a fitted effect of over 20% in size)
Method in brief: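 After a 5 h incubation at 37C and 0% CO2, MDA-kb2 reporter cells were dosed with compounds in DMSO and kept 16 h under the same conditions. Luciferase activity was then read as luminescence with ONE-Glo.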

[20] = target: Androgen receptor (Homo sapiens) (UniProt P10275); assay: qHTS assay to identify small molecule antagonists of the androgen receptor (AR) signaling pathway using the MDA cell line (AID 743042; also: nearly all actives have a fitted effect of over 55% in size)
Method in brief: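 Antagonist mode: compounds plus R1881 agonist added to MDA-kb2 AR-luc cells, incubated 16 h at 37C. Luciferase reporter luminescence quantified, with multiplexed CellTiter-Fluor readout for cell viability.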
% is scaled to controls: 0 for no effect and ±100 for the full control effect.

Cc1nc2n(c(=O)c1CCN1CCC(c3noc4cc(F)ccc34)CC1)CCC[C@H]2O
inactive: outcome [1] | outcome [2] | outcome [3] | outcome [4] | outcome [5] | outcome [6] | outcome [7] | Potency [8] | outcome [9] | outcome [10] | Potency [11] | Potency [12] | Potency [13] | Potency [14]

CCCCCCOC(=O)CC
inactive: outcome [1] | outcome [2] | outcome [3] | outcome [4] | outcome [5] | outcome [6] | outcome [7] | Potency [8] | outcome [9] | outcome [10] | Potency [11] | Potency [12] | Potency [13] | Potency [14] | Potency [15]

O=C(CCNNC(=O)c1ccncc1)NCc1ccccc1
inactive: outcome [1] | outcome [2] | outcome [16] | outcome [4] | outcome [5] | outcome [6] | outcome [7] | Potency [8] | outcome [9] | Potency [11] | Potency [12] | Potency [13] | Potency [14] | Potency [15]

CCCCOCCOC(=O)COc1nc(Cl)c(Cl)cc1Cl
inactive: outcome [1] | outcome [2] | outcome [16] | outcome [4] | outcome [5] | outcome [6] | outcome [7] | outcome [9] | outcome [10] | Potency [11] | Potency [13] | Potency [14]

COC(=O)C1CC(=O)C(C(=O)OC)CC1=O (stereo not drawn)
inactive: fluorescence, % of fluorescein [1] -0.0599% [at 3.72 µM] | fluorescence, % of fluorescent control [2] 1.67% [at 3.72 µM] | fluorescence, % of Rose Bengal [4] 0.258% [at 3.72 µM] | fluorescence, % of fluorescent control [5] 2.39% [at 3.72 µM] | fluorescence, % of fluorescein control [6] -0.0181% [at 3.72 µM] | fluorescence, % of fluorescent control [7] 1.56% [at 3.72 µM] | viability change, negative = cytotoxic [10] -6.7% [at 7.04 µM] | activity change, negative = cytotoxicity [11] -1.23% [at 8.52 µM] | activity, negative = cytotoxicity [12] 6.72% [at 8.53 µM] | activity change, negative = cytotoxicity [13] -1.14% [at 8.55 µM] | activity change, negative = cytotoxicity [14] -11.9% [at 7.04 µM]

N[C@@H](CCC(=O)N[C@@H](CS)C(=O)NCC(=O)O)C(=O)O
inactive: outcome [1] | outcome [2] | outcome [3] | outcome [4] | outcome [5] | outcome [6] | outcome [7] | outcome [10] | Potency [11] | Potency [12] | Potency [14] | Potency [15]

N[C@@H](COP(=O)(O)O)C(=O)O
inactive: outcome [1] | outcome [16] | outcome [3] | outcome [4] | outcome [5] | outcome [6] | outcome [7] | Potency [8] | outcome [9] | outcome [10] | Potency [11] | Potency [12] | Potency [13] | Potency [14]

NS(=O)(=O)c1ccc(NC(=O)CCC(=O)O)cc1
inactive: outcome [1] | outcome [16] | outcome [3] | outcome [4] | outcome [5] | outcome [6] | outcome [7] | Potency [8] | outcome [9] | outcome [10] | Potency [11] | Potency [12] | Potency [14] | Potency [15]

Cc1cc2cc3c(C)cc(=O)oc3c(C)c2o1
inactive: fluorescence, % of fluorescein [1] 0.0223% [at 18.6 µM] | fluorescence, % of fluorescent control [2] 1.37% [at 18.6 µM] | fluorescence, % of Rose Bengal [4] -0.0947% [at 18.6 µM] | fluorescence, % of fluorescent control [5] 1.64% [at 18.6 µM] | fluorescence, % of fluorescein control [6] -0.0028% [at 18.6 µM] | fluorescence, % of fluorescent control [7] 1.96% [at 18.6 µM] | outcome [10] | Potency [11] | Potency [12] | Potency [13] | Potency [14] | Potency [15]

C=C1CC/C=C(\C)CC[C@@H]2[C@@H]1CC2(C)C
inactive: outcome [1] | outcome [2] | outcome [3] | outcome [4] | outcome [5] | outcome [6] | outcome [7] | outcome [10] | Potency [11] | Potency [13] | Potency [14] | Potency [15]

CN(C)C(=O)CNC(=O)Cc1ccccc1
inactive: outcome [1] | outcome [16] | outcome [3] | outcome [4] | outcome [5] | outcome [6] | outcome [7] | Potency [8] | outcome [9] | outcome [10] | Potency [11] | Potency [12] | Potency [13] | Potency [14]

NC(CO)C(=O)NNCc1ccc(O)c(O)c1O (stereo not drawn)
inactive: outcome [1] | outcome [2] | outcome [3] | outcome [4] | outcome [5] | outcome [6] | outcome [7] | Potency [13] | Potency [14] | Potency [17] | outcome [18] | outcome [19] | Potency [20]

CCCCCCCCOS(=O)(=O)O
inactive: outcome [1] | outcome [2] | outcome [3] | outcome [4] | outcome [5] | outcome [6] | outcome [7] | Potency [8] | outcome [9] | outcome [10] | Potency [11] | Potency [12] | Potency [13] | Potency [14] | Potency [15]

CCCCCCCCC(=O)Cl
inactive: outcome [1] | outcome [2] | outcome [3] | outcome [4] | outcome [5] | outcome [6] | outcome [7] | outcome [10] | Potency [12] | Potency [13] | Potency [14] | Potency [15]

Nc1cccc(O)c1
inactive: outcome [1] | outcome [2] | outcome [3] | outcome [4] | outcome [5] | outcome [6] | outcome [7] | Potency [8] | outcome [9] | outcome [10] | Potency [11] | Potency [12] | Potency [14] | Potency [15]
